Experimental findings from the supplement of paper PMC8291772 are described below.

± gives the standard error. Over roughly 1,300 sequences, “fluorescence a.u.” has its median near 38; the highest 2% begin near 280. The entries come from a sample that favours the highest values as a whole.

This assay deals with terminal deoxynucleotidyl transferase (calf thymus) (UniProt P06526). Briefly: TdT poly-dT extension signal (Cy3 hybridisation fluorescence, uncapped minus capped) (fluorescence a.u.); higher = more efficient initiation of TdT extension. To be noted: initiator chemistry: L-DNA (mirror-image), free 5'-OH (3'-tethered via HEG linker). As for the experimental part: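 All mono- to pentamer D-DNA or L-DNA initiators were made by forward (3'->5') photolithographic in situ synthesis on glass on a hexaethylene glycol linker, leaving a free 5'-OH. Each was made in uncapped and DMTr-dT-capped versions, about 11 replicates each. Arrays were extended with calf thymus TdT (0.2 U/uL), 100 uM dTTP and 0.25 mM CoCl2 for 120 min at 37 C, hybridised with an rA18-Cy3 probe and scanned at 532 nm. The value is the mean uncapped minus the mean capped signal. IDs read 5'->3'. L-DNA is mirror-image; D-DNA 5'-OH initiators were below LOD (no extension).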
Chain of terminal deoxynucleotidyl transferase (calf thymus) (P06526 whole entry): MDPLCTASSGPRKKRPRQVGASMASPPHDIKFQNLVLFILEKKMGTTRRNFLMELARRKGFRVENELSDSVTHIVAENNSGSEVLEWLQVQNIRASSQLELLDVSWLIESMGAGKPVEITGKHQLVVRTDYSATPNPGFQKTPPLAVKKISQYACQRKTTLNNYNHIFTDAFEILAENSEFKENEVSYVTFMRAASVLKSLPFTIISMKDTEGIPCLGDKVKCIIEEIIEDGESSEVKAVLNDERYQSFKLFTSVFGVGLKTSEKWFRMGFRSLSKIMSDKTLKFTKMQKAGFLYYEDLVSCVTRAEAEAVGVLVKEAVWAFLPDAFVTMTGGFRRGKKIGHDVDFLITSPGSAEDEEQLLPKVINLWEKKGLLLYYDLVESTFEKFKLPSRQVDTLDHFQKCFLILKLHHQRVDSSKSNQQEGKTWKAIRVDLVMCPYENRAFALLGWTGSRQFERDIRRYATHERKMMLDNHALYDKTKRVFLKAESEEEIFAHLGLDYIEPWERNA
Regarding TTTTT, the “TdT poly-dT extension signal” value turned out to be 282 ± 18.

For the sequence AACGG, the “TdT poly-dT extension signal” value came out at 77.3 ± 5.7.

Consider CTGGT, for which the “TdT poly-dT extension signal” value is 116 ± 6.9.

For TTTT, the “TdT poly-dT extension signal” value came out at 223 ± 25.

Regarding TTGGA, the “TdT poly-dT extension signal” value was determined as 284 ± 17.

In the case of GTAAA, the “TdT poly-dT extension signal” value was determined as 239 ± 15.

As to GAACC, the “TdT poly-dT extension signal” value is 55.9 ± 8.8.

ATAAT: the “TdT poly-dT extension signal” value turned out to be 246 ± 19.

For GTTGT, the “TdT poly-dT extension signal” value was 139 ± 8.7.

Regarding GTCAC, the “TdT poly-dT extension signal” value came out at 153 ± 10.

On to CTATC, for which the “TdT poly-dT extension signal” value came out at 168 ± 13.

Regarding ATATT, the “TdT poly-dT extension signal” value was 201 ± 13.

Regarding TTGGG, the “TdT poly-dT extension signal” value turned out to be 335 ± 18.

For GGCGC, the “TdT poly-dT extension signal” value amounted to 77.7 ± 6.3.

With GTATT, the “TdT poly-dT extension signal” value was 158 ± 10.

With TTCAC, the “TdT poly-dT extension signal” value was found to be 371 ± 39.

On to TTCCT, for which the “TdT poly-dT extension signal” value stood at 286 ± 28.

Regarding CTAAC, the “TdT poly-dT extension signal” value came to 201 ± 14.

CTGAG: the “TdT poly-dT extension signal” value turned out to be 130 ± 11.

As for GTCAG, the “TdT poly-dT extension signal” value amounted to 161 ± 18.

In the case of AAAGC, the “TdT poly-dT extension signal” value came out at 67 ± 7.7.

Consider GGTTA, for which the “TdT poly-dT extension signal” value came out at 50.7 ± 4.8.

In the case of TTAA, the “TdT poly-dT extension signal” value was found to be 347 ± 25.

Turning to CTCAG, the “TdT poly-dT extension signal” value is 173 ± 11.

Regarding GACGC, the “TdT poly-dT extension signal” value stood at 93 ± 9.5.

TTTCC: the “TdT poly-dT extension signal” value was found to be 270 ± 21.

For the sequence TTTGT, the “TdT poly-dT extension signal” value was 311 ± 21.

As to TTCAT, the “TdT poly-dT extension signal” value was found to be 372 ± 18.

Turning to GTCCT, the “TdT poly-dT extension signal” value was determined as 117 ± 9.6.

Regarding TTGG, the “TdT poly-dT extension signal” value was found to be 274 ± 21.

TTGT: the “TdT poly-dT extension signal” value came to 258 ± 19.

Regarding CGCGA, the “TdT poly-dT extension signal” value came out at 66.2 ± 6.

On to TGCGA, for which the “TdT poly-dT extension signal” value was found to be 157 ± 7.9.

On to TCTCC, for which the “TdT poly-dT extension signal” value came to 117 ± 8.4.

As for AAAAG, the “TdT poly-dT extension signal” value came out at 101 ± 8.9.

As to TTAAG, the “TdT poly-dT extension signal” value was found to be 495 ± 38.

Turning to GTCA, the “TdT poly-dT extension signal” value is 95.9 ± 6.2.

Turning to TTAAA, the “TdT poly-dT extension signal” value came out at 563 ± 39.

Turning to GTGAA, the “TdT poly-dT extension signal” value came out at 142 ± 17.

For ACCAT, the “TdT poly-dT extension signal” value amounted to 97.4 ± 8.9.

Regarding AGTGA, the “TdT poly-dT extension signal” value stood at 57.2 ± 5.7.

For GTAAC, the “TdT poly-dT extension signal” value is 191 ± 15.

In the case of ATTGT, the “TdT poly-dT extension signal” value was found to be 167 ± 9.2.

In the case of GTGTT, the “TdT poly-dT extension signal” value was 100 ± 8.2.

As to CTCCT, the “TdT poly-dT extension signal” value was determined as 111 ± 9.1.

On to ACGTC, for which the “TdT poly-dT extension signal” value was determined as 47.1 ± 4.9.

For the sequence TTGAA, the “TdT poly-dT extension signal” value was 339 ± 42.

For TATCC, the “TdT poly-dT extension signal” value came out at 138 ± 13.

For TTGAC, the “TdT poly-dT extension signal” value was 338 ± 26.

Take TTGA: the “TdT poly-dT extension signal” value came to 270 ± 19.

As to CTAA, the “TdT poly-dT extension signal” value is 170 ± 12.

On to TTCCC, for which the “TdT poly-dT extension signal” value stood at 358 ± 31.

For ACTCA, the “TdT poly-dT extension signal” value stood at 79.4 ± 8.6.

Consider TCTGA, for which the “TdT poly-dT extension signal” value was 172 ± 12.

On to CTTGC, for which the “TdT poly-dT extension signal” value is 107 ± 7.2.

In the case of GTGAT, the “TdT poly-dT extension signal” value was 121 ± 12.

GGATC: the “TdT poly-dT extension signal” value is 67.1 ± 5.8.

CTATG: the “TdT poly-dT extension signal” value came to 161 ± 12.

For ATGGC, the “TdT poly-dT extension signal” value came out at 127 ± 8.4.

Regarding TTCAG, the “TdT poly-dT extension signal” value stood at 356 ± 32.

ATTGG: the “TdT poly-dT extension signal” value is 180 ± 13.

On to TTATC, for which the “TdT poly-dT extension signal” value stood at 325 ± 29.

For CTTCG, the “TdT poly-dT extension signal” value was found to be 133 ± 16.

On to TTGAG, for which the “TdT poly-dT extension signal” value turned out to be 317 ± 33.

In the case of TTTTG, the “TdT poly-dT extension signal” value was 293 ± 38.

In the case of ATGAA, the “TdT poly-dT extension signal” value was determined as 175 ± 12.

Take GTAT: the “TdT poly-dT extension signal” value turned out to be 140 ± 12.

With TTTC, the “TdT poly-dT extension signal” value came out at 280 ± 19.

In the case of ATAAG, the “TdT poly-dT extension signal” value amounted to 229 ± 14.

Take ACTTT: the “TdT poly-dT extension signal” value was 70.7 ± 5.3.

TTCAA: the “TdT poly-dT extension signal” value was 388 ± 29.

As for CTAAA, the “TdT poly-dT extension signal” value was 224 ± 15.

Consider CCGGG, for which the “TdT poly-dT extension signal” value was 82.9 ± 7.7.

Turning to TTATG, the “TdT poly-dT extension signal” value was 340 ± 26.

Turning to CTGGG, the “TdT poly-dT extension signal” value was 141 ± 8.5.

As for TTTGA, the “TdT poly-dT extension signal” value came out at 320 ± 26.

In the case of TTTCG, the “TdT poly-dT extension signal” value worked out at 286 ± 22.

For the sequence GTAA, the “TdT poly-dT extension signal” value was determined as 143 ± 13.

Take GCGGC: the “TdT poly-dT extension signal” value was 73.3 ± 6.8.

For CTATA, the “TdT poly-dT extension signal” value worked out at 170 ± 13.

Take ATATG: the “TdT poly-dT extension signal” value amounted to 192 ± 15.

For the sequence ATGAT, the “TdT poly-dT extension signal” value turned out to be 150 ± 9.9.

As to CTCAT, the “TdT poly-dT extension signal” value turned out to be 130 ± 12.

As to TTCC, the “TdT poly-dT extension signal” value was found to be 293 ± 17.

Take TTAAT: the “TdT poly-dT extension signal” value is 491 ± 32.

For AATA, the “TdT poly-dT extension signal” value was 106 ± 9.7.

For CTAAG, the “TdT poly-dT extension signal” value came out at 215 ± 13.

As to AATG, the “TdT poly-dT extension signal” value is 74.3 ± 5.6.

For TCCCC, the “TdT poly-dT extension signal” value stood at 175 ± 17.

Consider GAGTG, for which the “TdT poly-dT extension signal” value worked out at 61 ± 6.3.

In the case of ATCAC, the “TdT poly-dT extension signal” value turned out to be 188 ± 16.

With TTAT, the “TdT poly-dT extension signal” value stood at 340 ± 30.

As for TGCAC, the “TdT poly-dT extension signal” value was determined as 141 ± 11.

TTATA: the “TdT poly-dT extension signal” value was found to be 384 ± 22.

Consider GGAAG, for which the “TdT poly-dT extension signal” value came to 82.2 ± 8.3.

For ATATC, the “TdT poly-dT extension signal” value amounted to 192 ± 14.

Regarding TTATT, the “TdT poly-dT extension signal” value was 381 ± 16.

Take TACTG: the “TdT poly-dT extension signal” value was 153 ± 14.

As for GTGAG, the “TdT poly-dT extension signal” value came to 160 ± 13.

On to TATAT, for which the “TdT poly-dT extension signal” value came to 197 ± 14.

For the sequence ATATA, the “TdT poly-dT extension signal” value came out at 192 ± 12.

CTAAT: the “TdT poly-dT extension signal” value stood at 206 ± 15.

For GTCCA, the “TdT poly-dT extension signal” value came out at 122 ± 10.

As to AACTT, the “TdT poly-dT extension signal” value was found to be 58.3 ± 8.9.

As for ACGCG, the “TdT poly-dT extension signal” value is 70.6 ± 6.6.

As for TTCA, the “TdT poly-dT extension signal” value came out at 275 ± 22.

With TCGAA, the “TdT poly-dT extension signal” value was determined as 187 ± 8.6.

Consider GTTGG, for which the “TdT poly-dT extension signal” value was 144 ± 11.

As for GACGG, the “TdT poly-dT extension signal” value worked out at 117 ± 18.

For CGAGC, the “TdT poly-dT extension signal” value worked out at 65 ± 6.4.

With AGCAA, the “TdT poly-dT extension signal” value stood at 61.2 ± 5.3.

With GTGAC, the “TdT poly-dT extension signal” value worked out at 144 ± 9.

TTTGG: the “TdT poly-dT extension signal” value amounted to 350 ± 26.

For GGGCG, the “TdT poly-dT extension signal” value is 83.8 ± 6.6.

Regarding ACCCG, the “TdT poly-dT extension signal” value is 76.1 ± 6.5.

In the case of ATCAT, the “TdT poly-dT extension signal” value was 172 ± 14.

Consider TTGAT, for which the “TdT poly-dT extension signal” value worked out at 314 ± 27.

For TTAAC, the “TdT poly-dT extension signal” value stood at 377 ± 27.

On to TTTGC, for which the “TdT poly-dT extension signal” value was determined as 271 ± 19.

With TTTG, the “TdT poly-dT extension signal” value came out at 264 ± 15.

Take GGGTG: the “TdT poly-dT extension signal” value was 69.1 ± 4.3.

For CGACA, the “TdT poly-dT extension signal” value was found to be 68.1 ± 4.9.

For ATCAA, the “TdT poly-dT extension signal” value stood at 236 ± 13.

Regarding ATAAA, the “TdT poly-dT extension signal” value came out at 276 ± 19.

Consider GTGGG, for which the “TdT poly-dT extension signal” value amounted to 172 ± 9.4.

For TATCA, the “TdT poly-dT extension signal” value stood at 160 ± 12.

On to CTCAA, for which the “TdT poly-dT extension signal” value amounted to 147 ± 10.

As to GCTGA, the “TdT poly-dT extension signal” value stood at 75.3 ± 5.4.

With GAGTT, the “TdT poly-dT extension signal” value amounted to 40.6 ± 5.8.

For the sequence TCCCG, the “TdT poly-dT extension signal” value was 199 ± 19.
